Results on 11 compounds are retold here after the supplement of paper PMC8253809.

What all share (test): growth inhibition (% activity, log2 RLU normalised to DMSO / staurosporine); higher = more growth inhibition
Holding throughout (settings): 33 µM

One experiment relates to DIPGX29 (H3.3 K27M diffuse intrinsic pontine glioma line). In a few lines:
(§1)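 In triplicate, pHGG cell lines and H9-derived neural stem cells were treated for 7 days at 37 °C, 5% CO2 with approved drugs at a single final concentration of about 33 μM, added by pin tool. CellTiter-Glo luminescence, after log2 transformation, was normalised on each plate to % activity between solvent and positive control wells. Growth inhibition is reported as the median across replicates.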

Another experiment deals with DIPGX37 (H3.3 K27M diffuse intrinsic pontine glioma line). The essentials:
as §1

In a further experiment the test system is DIPGX7 (H3.3 K27M diffuse intrinsic pontine glioma line). In a few lines:
as §1

A further experiment relates to DIPGX9 (diffuse intrinsic pontine glioma line). The essentials:
as §1

A further experiment deals with HGGX39 (paediatric high-grade glioma line). The essentials: as §1
The next experiment deals with HGGX6 (H3.3 G34R paediatric high-grade glioma line). In a few lines: as §1
In the next experiment the test system is HNSC. In a few lines: as §1
Another experiment deals with SUDIPGIV (diffuse intrinsic pontine glioma line)
The essentials: as §1

Another experiment concerns SUDIPGVI (diffuse intrinsic pontine glioma line)
In a few lines: as §1

The next experiment deals with SUDIPGXIII (diffuse intrinsic pontine glioma line)
In a few lines: as §1

Turning to `COc1ccc(/C=C/C(=O)Nc2ccccc2C(=O)O)cc1OC`, the growth inhibition in the experiment on DIPGX29 is -0.16%; in the experiment with DIPGX37, 2.16%; in the experiment with DIPGX7, 1.32%; in the experiment on DIPGX9 it was -0.609%; with HGGX39, -0.29%; in the experiment with HGGX6, -0.75%. Also, the growth inhibition in the experiment on HNSC is 3.65%; in the experiment with SUDIPGIV it was 0.158%; in the experiment with SUDIPGVI it was -5.28%; in the experiment on SUDIPGXIII, -1.02%.

As for `OC(CNCC(O)C1CCc2cc(F)ccc2O1)C1CCc2cc(F)ccc2O1` (stereo not given), the growth inhibition was found to be 4.79% in the experiment with DIPGX29; 3.01% with DIPGX37; 2.85% with DIPGX7; 4% in the experiment on DIPGX9; 4.24% in the experiment with HGGX39; 6.9% in the experiment with HGGX6. In addition, the growth inhibition in the experiment on HNSC was 2.72%; with SUDIPGIV, 2.21%; in the experiment on SUDIPGVI, -0.86%; with SUDIPGXIII, 2.62%.

For `CC(=O)O[C@]1(C(C)=O)CC[C@H]2[C@@H]3C=C(C)C4=CC(=O)CC[C@]4(C)[C@H]3CC[C@@]21C`, the growth inhibition with DIPGX29 was 0.869%; in the experiment on DIPGX37 it was 1.56%; in the experiment on DIPGX7, 2.71%; in the experiment on DIPGX9, 1.56%; with HGGX39 it was -0.284%; with HGGX6 it was -3.03%. The growth inhibition in the experiment on HNSC was -2.32%; in the experiment on SUDIPGIV, -1.52%; with SUDIPGVI, -0.924%; with SUDIPGXIII it was 1.41%.

Consider `CCOC(=O)[C@H](CCc1ccccc1)N[C@@H](C)C(=O)N1C(=O)N(C)C[C@H]1C(=O)O`, for which the growth inhibition was -1.26% in the experiment with DIPGX29; 0.599% in the experiment on DIPGX37; -0.344% with DIPGX7; -0.304% with DIPGX9; -1.03% with HGGX39; -1.84% with HGGX6. The growth inhibition with HNSC is 1.56%; in the experiment with SUDIPGIV it was -1.04%; in the experiment with SUDIPGVI, -1.53%; in the experiment on SUDIPGXIII it was 1.71%.

`COc1ccc(CN2CCN(C(c3ccc(F)cc3)c3ccc(F)cc3)CC2)c(OC)c1OC`: the growth inhibition in the experiment on DIPGX29 is 3.37%; with DIPGX37 it was 4.29%; with DIPGX7 it was 2.14%; in the experiment with DIPGX9, 3.16%; with HGGX39, 7.88%; with HGGX6 it was 4.43%. Besides, the growth inhibition in the experiment with HNSC is 7.5%; with SUDIPGIV it was 2.85%; with SUDIPGVI it was 3.72%; in the experiment with SUDIPGXIII, -11.1%.

As to `CC[C@@H]1C(=O)OC[C@@H]1Cc1cncn1C`, the growth inhibition is -0.467% in the experiment with DIPGX29; 1.71% in the experiment on DIPGX37; -1.24% in the experiment on DIPGX7; -1.88% with DIPGX9; 0.217% in the experiment on HGGX39; -0.083% in the experiment with HGGX6. Besides, the growth inhibition is -2.25% with HNSC, -1.63% in the experiment on SUDIPGIV, 0.518% in the experiment on SUDIPGVI and -11.1% in the experiment on SUDIPGXIII.

With `CN1C[C@@H]2C[C@H]1CN2c1cc2c(cc1F)c(=O)c(C(=O)O)cn2C1CC1`, the growth inhibition with DIPGX29 was determined as 2.67%; in the experiment on DIPGX37, 1.22%; in the experiment on DIPGX7, 2.59%; with DIPGX9, 1.98%; in the experiment on HGGX39, 6.03%; in the experiment with HGGX6, 1.06%. Further, the growth inhibition in the experiment on HNSC worked out at 7.67%; with SUDIPGIV it was 4.42%; with SUDIPGVI, 3.33%; in the experiment with SUDIPGXIII it was 4.88%.

Turning to `COc1c(C)c2c(c(O)c1C/C=C(\C)CCC(=O)O)C(=O)OC2`, the growth inhibition in the experiment on DIPGX29 came out at 19.1%; with DIPGX37, 19%; with DIPGX7 it was 12%; in the experiment on DIPGX9, 16.2%; in the experiment with HGGX39, 18.1%; in the experiment with HGGX6, 14.7%. Also, the growth inhibition was 57.6% in the experiment with HNSC, 10.7% in the experiment on SUDIPGIV, 11.8% in the experiment with SUDIPGVI and -4.08% in the experiment with SUDIPGXIII.

In the case of `NS(=O)(=O)c1cc(Cl)c(Cl)c(S(N)(=O)=O)c1`, the growth inhibition with DIPGX29 was -2.92%; in the experiment with DIPGX37, -0.619%; in the experiment on DIPGX7, 1.34%; in the experiment on DIPGX9, -2.39%; in the experiment with HGGX39, -1.33%; with HGGX6, -5.6%. Further, the growth inhibition with HNSC was 21.2%; with SUDIPGIV, -2.27%; in the experiment on SUDIPGVI, -8.85%; in the experiment with SUDIPGXIII it was 2.33%.

Take `COc1cc([C@@H]2c3cc4c(cc3[C@@H](O[C@@H]3O[C@@H]5CO[C@@H](C)O[C@H]5[C@H](O)[C@H]3O)[C@H]3COC(=O)[C@H]23)OCO4)cc(OC)c1O`: the growth inhibition with DIPGX29 turned out to be 12.6%; in the experiment with DIPGX37, 4.92%; in the experiment with DIPGX7, 8.84%; in the experiment with DIPGX9 it was 24.1%; with HGGX39, 10.5%; in the experiment with HGGX6, 9.51%. Besides, the growth inhibition with HNSC was found to be 61.4%; with SUDIPGIV it was 38.2%; in the experiment on SUDIPGVI it was 3.89%; with SUDIPGXIII, 5.92%.

As to `COc1ncnc(NS(=O)(=O)c2ccc(N)cc2)c1OC`, the growth inhibition in the experiment on DIPGX29 came out at 0.769%; with DIPGX37, 2.24%; in the experiment with DIPGX7 it was 1.07%; in the experiment on DIPGX9 it was 2.03%; in the experiment on HGGX39, 0.995%; with HGGX6, 1.53%. The growth inhibition in the experiment on HNSC was -1.3%; with SUDIPGIV it was -0.0587%; with SUDIPGVI it was -0.393%; in the experiment with SUDIPGXIII, 1.69%.
